Laboratory results from PubChem BioAssay (EPA / NIEHS).
Values joined by “and” are separate entries in the source; they are usually repeats but may differ in a detail not shown here. Equal values may be shown once. Inconclusive results are not listed. Where a structure was tested more than once in an assay, its records may differ in their call. Active and inactive are the calls of the source. The calls were made as follows, unless noted: active = hit-call score of the fitted dose curve at least 0.9, where 1 is the maximum; inactive = score below 0.9.

read-out: Monokine induced gamma interferon (MIG), CXCL9 (gene 4283); assay: BSK_3C_MIG: BioMAP Diversity Plus: 3C Assay for Monokine induced gamma interferon (MIG) Biomarker Activity (AID 2283021); details: primary human endothelial cells (HUVEC); actives raise or lower the signal;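 as to AC50: MIG protein level measured by immunoassay in the treated endothelial cultures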
In short: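 ELISA-measured MIG in dosed HUVEC 3C cultures at 24 h, analysed by bidirectional fitting with DMSO defining baseline activity.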

Compound | outcome | AC50
O=C1OC2(c3ccccc31)c1cc(I)c(O)c(I)c1Oc1c2cc(I)c(O)c1I | inactive | 
Cc1[nH]nc2c1N=C(c1ccccc1Cl)c1cc([N+](=O)[O-])ccc1N2 | inactive | 
O=C(NCc1ncc(C(F)(F)F)cc1Cl)c1c(Cl)cccc1Cl | inactive | 
N=C(N)c1ccc(OCCCCCOc2ccc(C(=N)N)cc2)cc1 | inactive | 
C=CC(C)(CCC=C(C)C)OC(C)=O (stereo unspecified) | inactive | 
CCCCCCCCCCCCCCCCCC[N+](C)(C)Cc1ccccc1 |  | 5.26 µM (active)
O=C(O)CCC(F)(F)C(F)(F)C(F)(F)C(F)(F)C(F)(F)C(F)(F)F | inactive | 
Oc1ccc(Cc2ccccc2O)cc1 | inactive | 
CCCCC=O | inactive | 
CN(CCO)S(=O)(=O)C(F)(F)C(F)(F)C(F)(F)C(F)(F)C(F)(F)C(F)(F)C(F)(F)C(F)(F)F | inactive | 
COCN(COC)c1nc(N(COC)COC)nc(N(COC)COC)n1 | inactive | 
O=C1c2ccc(O)c(O)c2C(=O)c2c(O)ccc(O)c21 | inactive | 
OCCN1CN(CCO)CN(CCO)C1 |  | 36.6 µM (active)
CCCCc1oc2ccccc2c1C(=O)c1cc(I)c(OCCN(CC)CC)c(I)c1 |  | 25.7 µM (active)
O=C(O)CCC(F)(F)C(F)(F)C(F)(F)C(F)(F)C(F)(F)F | inactive | 
CN(Cc1cnc2nc(N)nc(N)c2n1)c1ccc(C(=O)N[C@@H](CCC(=O)O)C(=O)O)cc1 | inactive | 
O=C(CC(=O)C(F)(F)C(F)(F)C(F)(F)F)c1cccs1 |  | 51.9 µM (active) and 52.2 µM (active)
CS(=O)(=O)c1ccc([C@@H](CC2CCCC2)C(=O)Nc2cnccn2)cc1Cl | inactive | 
CC1=NN(c2ccccc2)C(=O)C1 | inactive | 

biological target: human Vitamin D Receptor (VDR), VDR (gene 7421) (UniProt P11473); assay: ATG_VDR_TRANS: Attagene TRANS-FACTORIAL HepG2 Assay for human Vitamin D Receptor (VDR) (AID 2283022; active = hit-call score of the fitted dose curve at least 0.9, where 1 is the maximum); details: not given
Sequence (P11473 whole entry, looked up, the tested form may be a part): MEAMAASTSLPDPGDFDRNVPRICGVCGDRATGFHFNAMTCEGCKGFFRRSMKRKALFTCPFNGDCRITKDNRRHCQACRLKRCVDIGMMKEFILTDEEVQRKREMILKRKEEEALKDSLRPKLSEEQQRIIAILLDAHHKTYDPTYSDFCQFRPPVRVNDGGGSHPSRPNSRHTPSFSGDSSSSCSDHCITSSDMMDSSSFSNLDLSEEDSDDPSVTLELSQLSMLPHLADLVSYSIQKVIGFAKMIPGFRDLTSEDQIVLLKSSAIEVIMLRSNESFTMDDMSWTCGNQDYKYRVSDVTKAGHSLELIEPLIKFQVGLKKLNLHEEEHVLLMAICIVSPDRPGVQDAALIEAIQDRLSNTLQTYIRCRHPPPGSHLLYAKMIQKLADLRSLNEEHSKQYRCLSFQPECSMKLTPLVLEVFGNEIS
In short: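 RT-PCR/capillary electrophoresis read-out of reporter mRNA induction in transiently transfected HepG2; 24 h dosing; chimeric NR-Gal4 (TRANS format); gain-of-signal fit against DMSO baseline.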

Compound | outcome | AC50
O=P(O)(O)CCC(F)(F)C(F)(F)C(F)(F)C(F)(F)C(F)(F)C(F)(F)C(F)(F)C(F)(F)F | inactive | 
CCC(C)c1ccccc1O (stereo unspecified) | inactive | 
O=C(O)C(F)(F)OC(F)(F)C(F)(F)OC(F)(F)C(F)(F)OC(F)(F)C(F)(F)C(F)(F)C(F)(F)F | inactive | 
C[C@]12CC[C@@H]3c4ccc(O)cc4CC[C@H]3[C@@H]1C[C@@H](O)[C@@H]2O | inactive | 
CCOC(=O)CN[C@@H](C(=O)N1CC[C@H]1C(=O)NCc1ccc(/C(N)=N/O)cc1)C1CCCCC1 | inactive | 
CCCCC(CC)C(=O)OCCOCCOCCOCCOC(=O)C(CC)CCCC (stereo unspecified) | inactive | 
Clc1ccc(Nc2nnc(Cc3ccncc3)c3ccccc23)cc1 | inactive | 
Cc1cccc2c1ccc1ccccc12 | inactive | 
CC(C)(C)c1ccc(O)c(O)c1 | inactive | 
CN(C)c1ccc(C(=C2C=CC(=[N+](C)C)C=C2)c2ccccc2)cc1 | inactive | 
O=S(=O)(O)C(F)(F)C(F)(F)C(F)(F)C(F)(F)C(F)(F)C(F)(F)C(F)(F)C(F)(F)C(F)(F)C(F)(F)F | inactive | 
O=C(NO)c1ccccc1 | inactive | 
CC[N+](CC)(CC)Cc1ccccc1 | inactive | 
O=C(c1ccccc1)c1ccccc1 | inactive | 
OCC(F)(F)C(F)(F)C(F)(F)C(F)(F)C(F)(F)C(F)(F)C(F)(F)C(F)(F)C(F)(F)C(F)(F)C(F)(F)F | inactive | 
O=C1OC2(c3ccccc31)c1cc(I)c(O)c(I)c1Oc1c2cc(I)c(O)c1I | inactive | 
Cc1[nH]nc2c1N=C(c1ccccc1Cl)c1cc([N+](=O)[O-])ccc1N2 | inactive | 
O=C(NCc1ncc(C(F)(F)F)cc1Cl)c1c(Cl)cccc1Cl | inactive | 
N=C(N)c1ccc(OCCCCCOc2ccc(C(=N)N)cc2)cc1 | inactive | 
C=CC(C)(CCC=C(C)C)OC(C)=O (stereo unspecified) | inactive | 
CCCCCCCCCCCCCCCCCC[N+](C)(C)Cc1ccccc1 | inactive | 
O=C(O)CCC(F)(F)C(F)(F)C(F)(F)C(F)(F)C(F)(F)C(F)(F)F | inactive | 
Oc1ccc(Cc2ccccc2O)cc1 | inactive | 
CCCCC=O | inactive | 
COCN(COC)c1nc(N(COC)COC)nc(N(COC)COC)n1 | inactive | 
O=C1c2ccc(O)c(O)c2C(=O)c2c(O)ccc(O)c21 | inactive | 
OCCN1CN(CCO)CN(CCO)C1 | inactive | 
CCCCc1oc2ccccc2c1C(=O)c1cc(I)c(OCCN(CC)CC)c(I)c1 |  | 47.5 µM (active)
O=C(O)CCC(F)(F)C(F)(F)C(F)(F)C(F)(F)C(F)(F)F | inactive | 
O=C(CC(=O)C(F)(F)C(F)(F)C(F)(F)F)c1cccs1 | inactive | 

read-out: not listed separately; assay: BSK_3C_SRB: Viability Assessment in the BioMAP Diversity Plus: 3C Assay (AID 2283023); details: primary human endothelial cells (HUVEC);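 also: cells read 24 h after compound dosing; fitted both ways against DMSO so a hit may be signal rise or drop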
In short: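 HUVEC, 24 h post-dose; 10% TCA fix, 0.1% SRB stain, A560 nm. Bidirectional curve fit vs DMSO negative control.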

Compound | AC50 | outcome
O=P(O)(O)CCC(F)(F)C(F)(F)C(F)(F)C(F)(F)C(F)(F)C(F)(F)C(F)(F)C(F)(F)F | 47 µM (active) | inactive
CCC(C)c1ccccc1O (stereo unspecified) |  | inactive
O=C(O)C(F)(F)OC(F)(F)C(F)(F)OC(F)(F)C(F)(F)OC(F)(F)C(F)(F)C(F)(F)C(F)(F)F | 26.1 µM (active) and 24 µM (active) | 
CCCCCCCCCCCCCCC |  | inactive
O=C1NS(=O)(=O)c2ccccc21 |  | inactive
C[C@]12CC[C@@H]3c4ccc(O)cc4CC[C@H]3[C@@H]1C[C@@H](O)[C@@H]2O |  | inactive
CCOC(=O)CN[C@@H](C(=O)N1CC[C@H]1C(=O)NCc1ccc(/C(N)=N/O)cc1)C1CCCCC1 |  | inactive
CCCCC(CC)C(=O)OCCOCCOCCOCCOC(=O)C(CC)CCCC (stereo unspecified) |  | inactive
Cc1cccc2c1ccc1ccccc12 |  | inactive
CC(C)(C)c1ccc(O)c(O)c1 | 5.42 µM (active) | 
CN(C)c1ccc(C(=C2C=CC(=[N+](C)C)C=C2)c2ccccc2)cc1 | 0.055 µM (active) | 
O=P(O)(O)CCC(F)(F)C(F)(F)C(F)(F)C(F)(F)C(F)(F)C(F)(F)F |  | inactive
O=S(=O)(O)C(F)(F)C(F)(F)C(F)(F)C(F)(F)C(F)(F)C(F)(F)C(F)(F)C(F)(F)C(F)(F)C(F)(F)F | 18.5 µM (active) and 14.5 µM (active) | 
O=C(NO)c1ccccc1 |  | inactive
CC[N+](CC)(CC)Cc1ccccc1 |  | inactive
O=C(c1ccccc1)c1ccccc1 |  | inactive
OCC(F)(F)C(F)(F)C(F)(F)C(F)(F)C(F)(F)C(F)(F)C(F)(F)C(F)(F)C(F)(F)C(F)(F)C(F)(F)F | 271 nM (active) and 201 nM (active) | 
O=C1OC2(c3ccccc31)c1cc(I)c(O)c(I)c1Oc1c2cc(I)c(O)c1I | 12 µM (active) | 

Compound | AC50 | outcome
Cc1[nH]nc2c1N=C(c1ccccc1Cl)c1cc([N+](=O)[O-])ccc1N2 | 0.75 µM (active) | 
O=C(NCc1ncc(C(F)(F)F)cc1Cl)c1c(Cl)cccc1Cl |  | inactive
N=C(N)c1ccc(OCCCCCOc2ccc(C(=N)N)cc2)cc1 |  | inactive
C=CC(C)(CCC=C(C)C)OC(C)=O (stereo unspecified) | 28.9 µM (active) | 
CCCCCCCCCCCCCCCCCC[N+](C)(C)Cc1ccccc1 | 0.299 µM (active) | 
O=C(O)CCC(F)(F)C(F)(F)C(F)(F)C(F)(F)C(F)(F)C(F)(F)F |  | inactive
Oc1ccc(Cc2ccccc2O)cc1 |  | inactive
CCCCC=O |  | inactive
CN(CCO)S(=O)(=O)C(F)(F)C(F)(F)C(F)(F)C(F)(F)C(F)(F)C(F)(F)C(F)(F)C(F)(F)F |  | inactive
COCN(COC)c1nc(N(COC)COC)nc(N(COC)COC)n1 |  | inactive
O=C1c2ccc(O)c(O)c2C(=O)c2c(O)ccc(O)c21 |  | inactive
OCCN1CN(CCO)CN(CCO)C1 | 32.1 µM (active) | 
CCCCc1oc2ccccc2c1C(=O)c1cc(I)c(OCCN(CC)CC)c(I)c1 | 8.48 µM (active) | 
O=C(O)CCC(F)(F)C(F)(F)C(F)(F)C(F)(F)C(F)(F)F |  | inactive
CN(Cc1cnc2nc(N)nc(N)c2n1)c1ccc(C(=O)N[C@@H](CCC(=O)O)C(=O)O)cc1 |  | inactive
O=C(CC(=O)C(F)(F)C(F)(F)C(F)(F)F)c1cccs1 | 24.1 µM (active) and 43.7 µM (active) | 
CS(=O)(=O)c1ccc([C@@H](CC2CCCC2)C(=O)Nc2cnccn2)cc1Cl | 30.3 µM (active) | 
CC1=NN(c2ccccc2)C(=O)C1 |  | inactive
